# Assay results: PubChem BioAssay AID602385 (Sanford-Burnham Center for Chemical Genomics, 2012)
# The whole screen tested about 2,300 compounds, of which about 180 (7.8%) were called active. These entries were drawn from the full list. A number with no mark means an inactive call.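 Rule for the calls: active = average inhibition of at least 30% in the single-concentration confirmation test; inactive = the rest.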
# Biological target: DNA (cytosine-5)-methyltransferase 1 (Homo sapiens) (UniProt P26358)
# Sequence (P26358 504-1616 limits assumed): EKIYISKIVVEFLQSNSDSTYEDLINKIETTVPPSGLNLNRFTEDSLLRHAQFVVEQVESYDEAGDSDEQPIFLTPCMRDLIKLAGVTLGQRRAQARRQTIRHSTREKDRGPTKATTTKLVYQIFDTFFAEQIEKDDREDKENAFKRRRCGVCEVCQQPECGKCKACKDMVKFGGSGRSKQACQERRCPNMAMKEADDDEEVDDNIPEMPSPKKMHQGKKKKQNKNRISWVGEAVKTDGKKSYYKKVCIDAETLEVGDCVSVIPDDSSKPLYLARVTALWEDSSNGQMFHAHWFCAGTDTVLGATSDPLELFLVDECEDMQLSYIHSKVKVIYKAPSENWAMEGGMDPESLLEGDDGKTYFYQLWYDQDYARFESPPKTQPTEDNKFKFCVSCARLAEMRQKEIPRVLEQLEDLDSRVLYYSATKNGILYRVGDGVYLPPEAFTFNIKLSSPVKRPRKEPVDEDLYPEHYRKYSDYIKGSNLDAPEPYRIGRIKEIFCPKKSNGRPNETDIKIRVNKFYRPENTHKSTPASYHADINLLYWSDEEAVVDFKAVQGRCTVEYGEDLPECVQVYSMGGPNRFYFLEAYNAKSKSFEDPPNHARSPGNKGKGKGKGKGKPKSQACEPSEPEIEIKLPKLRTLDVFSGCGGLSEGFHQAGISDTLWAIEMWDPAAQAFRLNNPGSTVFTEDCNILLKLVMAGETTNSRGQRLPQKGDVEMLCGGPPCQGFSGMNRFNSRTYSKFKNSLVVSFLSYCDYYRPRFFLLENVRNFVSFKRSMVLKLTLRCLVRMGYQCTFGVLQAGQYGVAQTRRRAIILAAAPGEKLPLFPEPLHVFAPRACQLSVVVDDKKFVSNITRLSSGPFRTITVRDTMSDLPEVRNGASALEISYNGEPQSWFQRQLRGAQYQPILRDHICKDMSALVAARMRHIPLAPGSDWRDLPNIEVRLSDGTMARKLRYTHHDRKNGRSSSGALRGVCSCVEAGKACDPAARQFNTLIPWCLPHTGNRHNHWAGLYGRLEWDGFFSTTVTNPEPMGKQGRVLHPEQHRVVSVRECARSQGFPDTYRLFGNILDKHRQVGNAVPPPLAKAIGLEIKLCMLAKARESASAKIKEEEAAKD
# Assay: DNMT1 methyltransferase inhibitor retest, confirmation, biochemical, molecular beacon, fluorescence, single concentration (AID 602385)
# Conditions: DNMT1 molecular beacon HinP1I cleavage, at 10 µM, active compounds read high
row,Compound,inhibition
1,Cc1ccc(/C=C/C(=O)Nc2ccc([N+](=O)[O-])c(NC(=O)/C=C/c3ccc(C)o3)c2)o1,40.8% (active)
2,COc1ccc(OC)c(NC(=O)c2cc(-c3cc(F)ccc3OCC3CCCO3)n[nH]2)c1 (centres undefined),3.2%
3,CCOC(=O)C(NC(=O)CC(C)C)(Nc1sc2c(c1C(N)=O)CCCC2)C(F)(F)F (centres undefined),38.7% (active)
4,Cc1ccc2cc(C)c(N3CCC(C)CC3)nc2c1,1.43%
5,COc1ccc2c(c1)c(=O)c(C(=O)c1ccc(Cl)cc1)cn2CC(=O)Nc1ccc(F)cc1,0.08%
6,COc1ccc(Br)cc1/C=N/Nc1ccc(S(=O)(=O)Nc2ccccc2C(=O)O)cc1[N+](=O)[O-],97.7% (active)
7,CCOc1cc(CN2CCCC(CO)(Cc3ccc(F)cc3F)C2)ccc1OC (centres undefined),1.12%
8,NNc1cccc(C=Cc2ccccc2)cc1=O,1.25%
9,C=Cc1ccc(C(=O)N2CCCC(CCC(=O)N3CCN(c4ccccn4)CC3)C2)cc1 (centres undefined),1.51%
10,N#Cc1ccccc1CN1C(=O)S/C(=C/c2cccn2-c2cccc(C(=O)O)c2)C1=O,12.5%
11,O=C(CN1CCCSc2ccccc21)N1CCN(S(=O)(=O)c2cccc(F)c2)CC1,2.39%
12,COC(=O)CCCCC1=CCC2C(=O)C=C(O)C2C1 (centres undefined),13.6%
13,O=C(Cn1nnc(-c2ccccc2)n1)N/N=C/c1ccc(-c2ccc(Cl)cc2)o1,2.46%
14,CC(=O)Nc1ccccc1Sc1ccc2c3c(cccc13)C(=O)N(c1ccc(C)cc1)C2=O,1.49%
15,Cc1nnc(N/N=C/c2cccs2)[nH]c1=O,2.68%
16,NC1=CC(=O)C(=O)c2cccnc21,58.8% (active)
17,CN(Cc1nc2ccc(F)cc2[nH]1)Cc1nc(CC2CC2)no1,4.53%
18,O=C(CCN1C(=O)C2C3C=CC(C3)C2C1=O)Nc1ccccc1F (centres undefined),1.42%
19,COc1ccc(C(=O)OCC(=O)Nc2cccc(C(C)=O)c2)cc1OC,5.6%
20,COc1ccc2[nH]c(=O)c(-c3noc(-c4ccc(F)cc4)n3)cc2c1,0.63%
21,O/N=C1\CC2(Cc3nonc31)OCCO2,2.08%
22,CCOc1cc(NC(=O)c2ccco2)c(OCC)cc1NC(=O)COc1ccccc1,0.94%
23,CCCCNC(=O)CCn1c(=O)c2ccccc2n(Cc2cc(C)ccc2C)c1=O,2.63%
24,c1ccc2cc3[nH]c(CN4CCCCC4)nc3cc2c1,3.8%
25,Cc1ccc(N=C2NC(=O)/C(=C/C=C/c3ccco3)S2)cc1C,10.4%
26,CCN(C(=O)CSc1nc(N)cc(=O)[nH]1)C1CCS(=O)(=O)C1 (centres undefined),4.21%

row,Compound,inhibition
1,COc1ccc(Cc2nnc(NC(=O)Cc3cccs3)s2)cc1,87.7% (active)
2,CSc1ccc(CNC(=O)c2ccc(NC(=O)C3=CSCCO3)cc2)cc1,5.27%
3,O=C(Nc1cccc(-c2nc3ccccc3[nH]2)c1)c1ccc(C(=O)Nc2cccc(-c3nc4ccccc4[nH]3)c2)cc1,7.67%
4,Nc1cc2c(cc1Br)-c1ccc(F)cc1C2=O,-0.64%
5,C=CCn1c(=NC(=O)c2ccc(S(=O)(=O)N3CCCC3)cc2)sc2cc(NC(C)=O)ccc21,1.72%
6,COc1ccc(-n2c(SCC(=O)Nc3sc4c(c3C#N)CCCC4)nnc2-c2ccc(O)cc2)cc1,18.9%
7,CS(=O)(=O)c1ccc2c(c1)SC1=NC(=O)/C(=C/c3ccco3)C(=N)N12,16.9%
8,CC1(C)Cc2nc3sc4c(SCC(=O)NC(c5ccccc5)c5ccccc5)ncnc4c3cc2CO1,2.65%
9,O=C(COc1ccc([N+](=O)[O-])cc1)Nc1ccc(N2CCCC2)cc1,6.61%
10,COc1ccc(OCC(=O)NNC(=O)c2ccc(-c3ccccc3)cc2)cc1,1.62%
11,O=c1[nH]c(/C=C/c2cccc(Br)c2)nc2ccccc12,3.81%
12,COc1ccc(NC(=O)CCn2ccnc2)c(OC)c1,3.76%
13,CCc1ccc(NC(=O)CS(=O)CC(=O)NCCCc2ccccc2)cc1 (centres undefined),2.37%
14,NC(CSC(c1ccccc1)(c1ccccc1)c1ccc(-c2ccccc2)cc1)C(=O)O (centres undefined),30.5% (active)
15,Cc1ccc2[nH]c(=O)c(-c3nc4c(C)cccn4c3NCc3ccco3)cc2c1,-1.18%
16,c1ccc2cc3c(NCCN4CCOCC4)ccnc3cc2c1,23.4%
17,CCOc1ccc(CN2CCC(n3nccc3NC(=O)C3CC3)CC2)cc1CO,4.07%
18,CN(C)/C=C(/C(=O)c1ccc(Cl)cc1)S(=O)(=O)c1ccccc1,5.43%
19,COc1cccc(C(=O)Nc2ccc(N3CCCC3)cc2)c1,20.5%
20,Cc1ccc(Cc2cncc(O)c2)cc1S(=O)(=O)O,2.5%
21,CCc1nn(-c2cc(Oc3cccc4ccccc34)nc(-c3ccccc3)n2)c(N)c1C#N,-0.43%
22,Cc1cc(O)c(C(=O)/C=C/c2c(F)c(F)c(F)c(F)c2F)c(=O)o1,15.6%
23,CCOC(=O)c1cccc(NC(=O)C2CCCN(S(=O)(=O)c3cnc[nH]3)C2)c1 (centres undefined),1.94%
24,O=C(CCS(=O)(=O)c1ccc(Br)cc1)NCCc1ccc(Cl)cc1,3.33%
25,O=C(CCNC(=O)c1ccccc1)NN=Cc1ccc(Br)o1,2.65%
26,O=C(Oc1ccc(-c2nc(-c3ccccn3)no2)cc1)c1ccccc1,29%

row,Compound,inhibition
1,CC(=O)c1ccc(NC(=O)c2ccc3c(Cl)c4c(nc3c2)CCCC4)cc1,2.16%
2,O=C(COc1ccc(/C=N/NC(=O)c2ccc(O)cc2)cc1)Nc1ccc([N+](=O)[O-])cc1,39.5% (active)
3,CCOC(=O)N1CC=C2C(C#N)=C(N)C(C#N)(C#N)[C@H](c3cccs3)[C@H]2C1,9.81%
4,CC1(C(=O)NS(=O)(=O)c2ccccc2)CCN1C(=O)C/C=C/c1ccccc1 (centres undefined),0.79%
5,CC(=O)Nc1ccc(SCC(=O)NC(=O)c2ccc(Cl)cc2)cc1,2.15%
6,O=C(c1cccs1)N1CCC(c2nc3ccccc3s2)CC1,1.54%
7,Cc1ccc(-c2cc(C(=O)NCc3cn(C)nc3C)c3cc(Br)ccc3n2)cc1,8.12%
8,CCC/C=C(\CCC)C(NC(=O)Cc1ccccc1)c1ccc(C(=O)OC)cc1 (centres undefined),1.76%
9,C=CC[C@@H](CC(=O)N[C@H](CO)Cc1ccccc1)C(=O)N[C@@H](COC(=O)[C@@H](CC=C)Cc1ccc(F)cc1)Cc1c[nH]c2ccccc12,5.95%
10,COc1ccc(/C=C2\SC(=N)N(c3ccc(F)cc3)C2=O)cc1,-0.37%
11,CC(Oc1ccccc1)C(=O)Nc1oc(-c2ccco2)c(-c2ccco2)c1C#N (centres undefined),1.51%
12,Cc1cc2nc(-c3ccco3)c(Cc3cccc(F)c3)n2c(C)c1Br,7.28%
13,COc1cc(-c2nnc(NC(=O)CS(=O)(=O)c3ccc(Cl)cc3)o2)cc(OC)c1OC,7.33%
14,O=C(c1ccc(CS(=O)(=O)c2ccccc2)o1)N1CCN(c2ccccc2)CC1,0.25%
15,O=C(Nc1nc(-c2ccco2)c(-c2ccco2)s1)c1ccco1,6.2%
16,Cc1ccccc1-n1cc(CNC(=O)CC2C(=O)NCCN2C/C=C/c2ccccc2)cn1 (centres undefined),0.15%
17,O=C(COC(=O)c1ccc(F)cc1F)Nc1ncccn1,2.67%
18,CC(C)(C)N(Cc1ccccc1)C(=O)c1ccncc1,0.76%
19,O=C1CCCC(O)=C1C=NCCc1ccccc1,0.99%
20,C/C(=N\Nc1ccc(S(N)(=O)=O)cc1[N+](=O)[O-])c1cccs1,1.78%
21,COc1ccc(Cl)cc1NC(=O)CCS(=O)(=O)c1ccc(Br)cc1,21.9%
22,O=C(COC(=O)/C=C/c1cn(-c2ccccc2)nc1-c1cccnc1)Nc1ccc(Cl)cc1Cl,1.69%
23,Cc1ccccc1NC(=O)CN1C(=O)N/C(=C\c2cccn2-c2cccc(C(=O)O)c2)C1=O,34.7% (active)
24,O=C(Nc1cccc(F)c1)c1cc(-c2ccco2)nc2ccccc12,1.53%
25,Cc1ccc(C(=O)NNC(=O)c2cc3cc4ccccc4nc3s2)cc1,3.71%
26,CCN1CCN(Cc2nc3c(c(=O)n(C)c(=O)n3C)n2CC(=O)c2ccccc2)CC1,0.76%

row,Compound,inhibition
1,COc1ccc(CC(=O)Nc2ccc(-c3nnc(-c4ccc(C)cc4)o3)cc2)cc1,-0.08%
2,O=C(CSc1nc2ccccc2c(=O)[nH]1)Nc1nc(-c2ccc(Br)cc2)cs1,41.9% (active)
3,CCOC(=O)/C(C#N)=C/c1ccc(OCC(=O)Nc2ccccc2)c(OC)c1,4.96%
4,O=C(COC(=O)CCC(=O)c1cccs1)NCc1ccco1,3.72%
5,c1coc(-c2nc3nc4ccccc4n3nc2-c2ccco2)c1,0.83%
6,CCNC(=O)C1CCCN(C(=O)c2cc(F)ccc2C)CC1 (centres undefined),2.4%
7,CCCCCCc1cc2cc(-c3nnc(-c4ccccc4)o3)c(=O)oc2cc1O,1.72%
8,Oc1c(C(c2ccco2)N2CCC3(CC2)OCCO3)sc2ncnn12 (centres undefined),1.28%
9,CCOC(=O)c1c(NC(=S)NC(=O)/C=C/c2cccs2)sc(C)c1C,0.76%
10,COc1ccc(C(=O)/C=C/c2ccc(-c3ccccc3)cc2)cc1CSCC(=O)O,28.4%
11,COc1ccc(CC(=O)Nc2ccc(-c3nnc(-c4ccccc4)o3)cc2)cc1,3.13%
12,Cc1onc(-c2ccccc2)c1C(=O)Nc1ccccc1C#N,1.14%
13,O=C(NNc1ccccn1)c1ccc(Cl)nc1,0.99%
14,C=C(C)C(=O)Nc1cccc(C2=NOC3(C2)C[C@H](C(N)=O)N(C(=O)C(c2ccccc2)c2ccccc2)C3)c1 (some centres undefined),20.2%
15,Cc1ccc(-c2nnc(-c3ccc(NC(=O)c4cccs4)cc3)o2)cc1,3.86%
16,O=C(COC(=O)c1ccccc1O)NCc1ccco1,3.59%
17,C=CCn1c(=S)[nH]c2scc(-c3ccco3)c2c1=O,8.63%
18,CC(C)(C)NC(=O)CSC(=Nc1ccccc1F)NC#N,5.5%
19,COc1ccc(NC(=O)CN(C)C(=O)c2cc(C3CC3)nn2-c2ccccc2)cc1,-1%
20,CCOc1ccccc1/C=c1\sc2nc(-c3ccco3)nn2c1=O,5.32%
21,COc1ccc2sc(-c3ccc(S(C)(=O)=O)cc3)c(-c3ccc(C(N)=O)cc3)c2c1,2.28%
22,CN(CCOc1ccccc1)C(=O)c1cc(-c2ccco2)nc2ccccc12,3.76%
23,Cc1ccc(CNC(=O)CSc2nnc3c(n2)[nH]c2ccc(F)cc23)cc1,1.24%
24,C=CC1=C(C(=O)O)N2C(=O)[C@@H](NC(=O)/C(=N\OCC(=O)O)c3csc(N)n3)[C@H]2SC1,4.47%
25,CC1CN(C(=O)c2ccccc2NS(=O)(=O)c2cccc([N+](=O)[O-])c2)CC(C)O1 (centres undefined),1.75%
26,CCN1C(=O)c2cccc3c(N)ccc1c23,2.42%
